About 83,000 compounds went through this panel and 20% of them were active in at least one assay; those are over-represented in the sample as a whole.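 How to read the values: 0–100, growth inhibition (40 = 60% inhibited); 0, no net growth; -100 to 0, cell death (-40 = 40% of starting cells died; -100 = all dead).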 A number with no mark means an inactive call. Calls of active or inactive are those of the source. Rule for the calls: active = growth percent below 10; inactive = the rest.
Tested on: COLO 205 colon
Assay: NCI-60 one-dose screen, 48 h (100 = growth as untreated, 0 = no growth, -100 = all killed)
Details: 10 µM unless noted

SMILES | growth
O=c1c2ccccc2n2cnc3ccc(Cl)c1c32 | 91.8%
CCN(CC)CC(O)COc1c(Br)c(Br)c(Br)c2c1OC(C)(C)C2 (configuration not stated) | 67.7%
N#Cc1c(-c2ccccc2)cc(-c2ccccc2)n(CCCC(=O)Nc2ccccc2N)c1=O | 92.3%
CC1OC(n2c3ccccc3c3c4c(c5c6ccccc6[nH]c5c32)C(=O)N(CCN2CCCC2)C4=O)CC(O)C1O (configuration not stated) | 24.8%
CCOC(=O)NC(C)C | 129%
COc1ccc2[nH]c(C(=O)N3CCN(C(=O)OCc4ccc5c(Cl)cc(Cl)c(O)c5n4)CC3)cc2c1 | -81.6% (active)
O=C(/C=C/c1ccccc1)Nc1ncc(Cc2ccccc2Cl)s1 | 2.14% (active)
COC12C=C/C(=C(/C(=O)OCc3ccncc3)C(=O)CCCCCCCCC3(OC)C=C/C(=C(/C(=O)OCc4ccncc4)C(=O)CCCCCCCC1)O3)O2 | -25% (active)
CC(C)=CC(=O)OCC(=O)O[C@@H]1C[C@]2(C(C)C)O[C@@]1(C)[C@@H]1CC[C@@H](C)[C@H]1[C@@H]2OC(=O)/C=C/c1ccccc1 | 106%
COc1ccc(Cc2cnc(NC(=O)c3cc(C)oc3C)s2)cc1 | 42.9%
NC(Cc1ccc(O)c([N+](=O)[O-])c1)C(=O)O (configuration not stated) | 122%
CC(C)COc1nc2c(c(=O)n(C)c(=O)n2C)n1C | 109%
CCc1ccccc1-n1c(-c2ccc(OC)cc2)cc(-c2ccc(OC)cc2)c(C#N)c1=O | 132%
CCCCCOC(=O)c1c(C)[nH]c(/C=C2\N=C(c3ccc[nH]3)C=C2OC)c1C | -88.2% (active)
CCCCCC(/C=N\NC(=S)N/N=C/C(=C/c1ccccc1)CCCCC)=C\c1ccccc1 | 97.2%
O=C(c1nn(-c2ccccc2)c2c1CC(NCc1ccc(F)cc1)CC2)N1CCCCC1 (configuration not stated) | 108%
CCOC(=O)c1cc2c(n1Cc1cc(OC)c(OC)c(OC)c1)-c1nc(N)sc1CCC2 | 40.3%
COC(=O)CC[C@H](C)[C@H]1CC[C@H]2[C@@H]3CC[C@@H]4CC5(CC[C@]4(C)[C@H]3CC(=O)[C@]12C)Nc1ccccc1NC5=NC(C)(C)C (some centres not stated) | 66.4%
CCN(CC)CCCCCNc1cc(OC(=O)c2ccc(Cl)cc2)cc2cccnc12 | 33.9%

SMILES | growth
CC1CCc2c(C(=O)Nc3ncc(Cc4cccc([N+](=O)[O-])c4)s3)csc2C1 (configuration not stated) | 10.8%
COCCNC(=O)Nc1ccc2nc(-c3cccs3)c(-c3cccs3)nc2c1 | 107%
OCCn1cc(-c2nc(-c3c[nH]c4ncccc34)cs2)c2cc(F)ccc21 | 66.4%
N#Cc1ccc(O)c(C2=NCC(c3ccccc3)O2)c1 (configuration not stated) | 36%
C#CCOC(=O)/C=C/c1cn(-c2ccccc2)nc1-c1ccc(OC)cc1 | 121%
CCCC/C(CC)=N\NS(=O)(=O)c1ccc([N+](=O)[O-])cc1 | 105%
Nc1n[nH]c2cccc(C#Cc3cccc(NC(=O)c4cc(F)cc(C(F)(F)F)c4)c3)c12 | 83.7%
O=C1/C(=C/c2ccccc2O)CC/C1=C\c1ccccc1O | 107%
Cn1cc(-c2csc(-c3cn(C(=O)OC(C)(C)C)c4ccc(Br)cc34)n2)c2ccnc(Cl)c21 | 90.9%
O=C(Nc1cccc(-c2ccc(N3CCOCC3)nn2)c1)Nc1cccc(C(F)(F)F)c1 | 81%
COc1cc(-c2nccc3[nH]c(-c4ccc5cc[nH]c5c4)nc23)cc(OC)c1OC | -71.5% (active)
C=CC[Se]C(=O)Cc1c(C)n(C(=O)c2ccc(Cl)cc2)c2ccc(OC)cc12 | -32.1% (active)
Cc1cc(C(=O)O)c(C)n1-c1cccc(C(=O)O)c1 | 92.5%
COCCOc1cc2ncnc(N3CCN(c4cc(S(C)(=O)=O)c(C)cc4Cl)CC3)c2cc1OCCOC | 97.1%
O=C(N(c1ccccc1)c1ccccc1)n1cc(I)c2nc(Cl)nc(Cl)c21 | 79.4%
C=CCn1c(SCC(=O)Nc2ccc(C(=O)/C=C/c3ccc(Cl)cc3)cc2)nnc1-c1ccc(Br)cc1 | 118%
C=CCN=c1sc2c(n1NC(=O)c1cc3ccc1CCc1ccc(cc1)CC3)C(=O)c1ccccc1C2=O | 19.2%
Nc1c(C(=O)Nc2ccccc2F)sc2nc3c(cc12)CCCC3 | 13%

From PubChem BioAssay (NCI)
